# According to the supplement of paper PMC9694430:
# System: LOC_OS04G35114-cb001
# Experiment: thermal shift delta Tm vs DMSO control; higher = stronger stabilization (binding)
# Conditions: 12.5 µM; protein concentration 2 µM
# Method in brief: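 Rice kinase domain constructs, made in E. coli and purified, were placed in 96-well plates at 2 μM in 19.5 μl of 100 mM potassium phosphate pH 7.5, 150 mM NaCl, 10% glycerol and 5 × SYPRO Orange, with compound in DMSO. A temperature ramp from 25°C to 95°C at 0.05°C/s was used for differential scanning fluorimetry. The melting temperature shift is a triplicate mean compared with DMSO-only protein, derived from Boltzmann fits.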
# 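Further: purified Escherichia coli-expressed rice kinase domain construct.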
row,Structure (SMILES),thermal shift delta Tm [°C]
1,COc1cc(OC)cc(-c2cc3cnc(N)nc3nc2NC(=O)NC(C)(C)C)c1,0
2,COc1cc2nccc(Oc3ccc(NC(=O)C4(C(=O)Nc5ccc(F)cc5)CC4)cc3)c2cc1OC [Cabozantinib malate (XL184)],0.52
3,COc1ncc(-c2ccc3nccc(-c4ccnnc4)c3c2)cc1NS(=O)(=O)c1ccc(F)cc1F,2.35
4,Cc1cc(C(C)Nc2ccccc2)c2nc(N3CCOCC3)cc(=O)n2c1 (stereo not drawn),0.33
5,FC(F)(F)c1ccc(CNc2ccc(Cc3c[nH]c4ncc(Cl)cc34)cn2)cn1 [Pexidartinib (PLX3397)],9.82
6,NC(=O)c1ccc(N(C(N)=O)c2c(F)cccc2F)nc1-c1ccc(F)cc1F,0.57
7,NCC(=O)Nc1ccc(-n2nc(C(F)(F)F)cc2-c2ccc3c(ccc4ccccc43)c2)cc1,-0.57
8,CCn1c(-c2nonc2N)nc2c(C#CC(C)(C)O)ncc(OC[C@H]3CCCNC3)c21,0.41
9,Nc1cccc(S(=O)(=O)N2CCCN(S(=O)(=O)c3ccc4c(c3)OCCO4)CC2)c1,0.8
10,C[C@@H]1COC(Nc2ccc3ncnc(Nc4ccc(OCc5nccs5)c(Cl)c4)c3c2)=N1 [Varlitinib],1.59
11,Cc1cc2c(F)c(Oc3ncnn4cc(OC[C@@H](C)OC(=O)[C@H](C)N)c(C)c34)ccc2[nH]1,5.17
12,CNC(=O)c1ccc(-c2cnc3ncc(Cc4ccc5ncccc5c4)n3n2)cc1F,0.19
13,CN(C)C/C=C/C(=O)Nc1cc2c(Nc3ccc(F)c(Cl)c3)ncnc2cc1O[C@H]1CCOC1 [Afatinib (BIBW2992)],4.16
14,O=c1cc(N2CCOCC2)oc2c(-c3ccc4c(c3)OCCO4)csc12,1.85
15,C=CC(=O)Nc1cc(Nc2nccc(-c3c[nH]c4ccccc34)n2)c(OC)cc1N(C)CCN(C)C,4.03
16,Nc1nccc(Oc2ccc3c(C(=O)Nc4cccc(C(F)(F)F)c4)cccc3c2)n1,0.62
17,CC(C)(C)c1nc(-c2ccc(NC(=O)Nc3cccc(C(F)(F)F)c3)c3ccccc23)c2c(N)nccn12 [kira6],3.47
18,COc1ccc(-c2cc3c(C)nc(N)nc3n([C@H]3CC[C@H](OCCO)CC3)c2=O)cn1,0.77
19,O=C(O)c1cc(O)c2c(c1)[C@@H]([C@H]1c3cc(C(=O)O)cc(O)c3C(=O)c3c(O[C@@H]4O[C@H](CO)[C@@H](O)[C@H](O)[C@H]4O)cccc31)c1cccc(O[C@@H]3O[C@H](CO)[C@@H](O)[C@H](O)[C@H]3O)c1C2=O [Sennoside B],0.32

row,Structure (SMILES),thermal shift delta Tm [°C]
1,NC(=O)c1cnc2[nH]ccc2c1N[C@@H]1[C@@H]2CC3C[C@H]1C[C@@](O)(C3)C2,3.87
2,C=CC(=O)Nc1cccc(Nc2nc(Nc3ccc(OCCOC)cc3)ncc2F)c1,3.89
3,CCS(=O)(=O)Nc1ccc2c(c1)/C(=C(/Nc1ccc(CN3CCCCC3)cc1)c1ccccc1)C(=O)N2 [Hesperadin],13.2
4,COc1cc2c(cc1OC)[C@@H]1C(=O)c3ccc4c(c3O[C@@H]1CO2)C=CC(C)(C)O4 [Deguelin],0.63
5,Cc1cc(Nc2cc(N3CCN(C)CC3)nc(/C=C/c3ccccc3)n2)n[nH]1 [ENMD-2076 L-(+)-Tartaric acid],6.49
6,Cc1ccc(NC(=O)c2ccc(CN3CCN(C)CC3)cc2)cc1Nc1nc(-c2cccnc2)cs1 [Masitinib (AB1010)],0.04
7,C=CC(=O)N1CC[C@@H](Oc2nc(Nc3ccc(N4CCC(N5CCN(C)CC5)CC4)cc3)c(C(N)=O)nc2CC)C1 [Naquotinib(ASP8273)],8.09
8,N#CC(=C(/N)Sc1ccccc1N)/C(C#N)=C(\N)Sc1ccccc1N,-0.47
9,COc1cc2/c(=N/c3ccc(Br)cc3F)nc[nH]c2cc1OCC1CCN(C)CC1 [Vandetanib (ZD6474)],8.6
10,O=C(Nc1cccc(C(F)(F)F)c1)c1cccc2cc(Oc3cc(CO)ncn3)ccc12,0.55
11,CS(=O)(=O)CCNCc1ccc(-c2ccc3ncnc(Nc4ccc(OCc5cccc(F)c5)c(Cl)c4)c3c2)o1 [Lapatinib],2.03
12,c1cn2cc(-c3ccc4cn[nH]c4c3)nc(Nc3ccc(N4CCOCC4)cc3)c2n1 [Entospletinib (GS-9973)],2.13
13,CS(=O)(=O)c1cccc(CNc2nc(Nc3ccc4c(c3)CCC(=O)N4)ncc2C(F)(F)F)c1,3.71
14,CN1CCN(Cc2ccc(NC(=O)Nc3ccc(Oc4ccnc(N)n4)cc3)cc2C(F)(F)F)CC1,0.16
15,OCCn1cc(-c2cnc3nnn(Cc4ccc5ncccc5c4)c3n2)cn1,0.87
16,O=C1NC(=O)C(c2cnc3ccccn23)=C1c1cn2c3c(cc(F)cc13)CN(C(=O)N1CCCCC1)CC2,1.35
17,C=CC(=O)N1CCC[C@@H](n2nc(-c3ccc(Oc4ccccc4)cc3)c3c(N)ncnc32)C1,3.03
18,CC(C)(O)CNc1ncc(-c2ccnc(Nc3ccnc(Cl)c3)n2)c(CC2CC2)n1,3.2
19,COc1ccc(S(=O)(=O)N(C(C)=O)c2ccccc2/C=C/c2cc[n+]([O-])cc2)cc1,0.01
